# From the supplement of paper PMC6992640
# ± gives the standard deviation of the averaged measurements.
# Legend:
# Experiment in all cases: cell viability (% of vehicle); higher = less cytotoxic
# HCI01 [1] = cells of a triple-negative basal-like breast cancer xenograft; settings: 1 µM; 72 h
# UCD52 [2] = cells of a triple-negative basal-like breast cancer xenograft; settings: 1 µM; 72 h
# WHIM2 [3] = cells of a triple-negative basal-like breast cancer xenograft; settings: 1 µM; 72 h
# WHIM30 [4] = cells of a triple-negative basal-like breast cancer xenograft; settings: 1 µM; 72 h
# HCI01 [5] = settings: 10 µM; 72 h
# HCI03 = cells of an ER-positive luminal breast cancer xenograft; settings: 10 µM; 72 h
# HCI09 = cells of a triple-negative luminal androgen receptor type breast cancer xenograft; settings: 10 µM; 72 h
# HCI11 = cells of an ER-positive luminal breast cancer xenograft; settings: 10 µM; 72 h
# HCI13 = cells of an ER-positive luminal breast cancer xenograft; settings: 10 µM; 72 h
# HCI16 = cells of a triple-negative basal-like breast cancer xenograft; settings: 10 µM; 72 h
# UCD52 [6] = settings: 10 µM; 72 h
# WHIM2 [7] = settings: 10 µM; 72 h
# WHIM30 [8] = settings: 10 µM; 72 h
SMILES,cell viability (HCI01 [1]),cell viability (UCD52 [2]),cell viability (WHIM2 [3]),cell viability (WHIM30 [4]),cell viability (HCI01 [5]),cell viability (HCI03),cell viability (HCI09),cell viability (HCI11),cell viability (HCI13),cell viability (HCI16),cell viability (UCD52 [6]),cell viability (WHIM2 [7]),cell viability (WHIM30 [8])
CCc1c(Cl)c(O)c(Cl)c(O)c1C(=O)OC1C(C)OC(OCC2=CC=CCC(O)C(C)=CC(CC)C(OC3OC(C)(C)C(OC(=O)C(C)C)C(O)C3O)C(C)=CC(C)=CCC(C(C)O)OC2=O)C(OC)C1O (centres undefined) [Fidaxomicin],99.3,110,122,102,39.9 ± 12,65.5,28.6 ± 7.5,72.7,46.3 ± 0.086,56.3,44.6 ± 6.6,40.7 ± 8.9,29.3 ± 0.66
Cc1cc(Nc2ncc(Cl)c(Nc3ccccc3S(=O)(=O)C(C)C)n2)c(OC(C)C)cc1C1CCNCC1,76.4,45.8,63.1,47.9,34.4 ± 7.6,37.8,17.5 ± 1.3,29.3,27.6 ± 17,44.6,24.86 ± 0.13,45.5 ± 4.4,29.3 ± 1.2
CNCCC(Oc1cccc2ccccc12)c1cccs1.Cl (centres undefined) [Duloxetine HCl],85.4,95.4,91.1,79.7,87.3 ± 6.3,106,55.9 ± 34,70.8,112 ± 11,66.6,30.9 ± 1.8,38.5 ± 0.71,80.9 ± 9.8
CC(C)N=c1cc2n(-c3ccc(Cl)cc3)c3ccccc3nc-2cc1Nc1ccc(Cl)cc1 [Clofazimine],88.1,84.9,90.3,80.2,54.8 ± 28,83.9,38.8 ± 13,88.8,43.6 ± 9.1,77.6,44.2 ± 1.7,53.1 ± 15,68.8 ± 6.1
COc1cc(C(=O)O)ccc1NC(=O)C1NC(CC(C)(C)C)C(C#N)(c2ccc(Cl)cc2F)C1c1cccc(Cl)c1F (centres undefined),95.1,89.1,99.1,91.3,63.9 ± 30,143,37.1 ± 9.3,118,60.9 ± 7.6,97.1,101 ± 6.1,44.9 ± 8.6,102 ± 14
COC(=O)c1ccc2c(c1)NC(=O)C2=C(Nc1ccc(N(C)C(=O)CN2CCN(C)CC2)cc1)c1ccccc1 [Nintedanib (BIBF 1120)],83.1,46,46.6,51.2,70.5 ± 19,63.6,51.4 ± 46,59,71.2 ± 12,85.5,34.9 ± 2.4,65.2 ± 15,47 ± 11
O=C1C=CC=CC1=C1NC(=C2C=CC=CC2=O)N(c2ccc(C(=O)O)cc2)N1 [Deferasirox],87.9,92,92.2,98.2,65.5 ± 9.3,129,62 ± 39,107,62.9 ± 16,101,77.7 ± 33,95.2 ± 25,70.1 ± 1.5
Cc1cccc(CN2CCN(C(c3ccccc3)c3ccc(Cl)cc3)CC2)c1.Cl.Cl (centres undefined) [Meclizine 2HCl],136,93.4,98,99.5,85.9 ± 7.1,57.9,74 ± 12,67.4,52.7 ± 10,91.8,44 ± 6.2,71.6 ± 13,45.4 ± 6.8
CC[C@@H]1/C=C(\C)C[C@H](C)C[C@H](OC)[C@H]2O[C@@](O)(C(=O)C(=O)N3CCCC[C@H]3C(=O)O[C@H](/C(C)=C/[C@@H]3CC[C@H](Cl)[C@H](OC)C3)[C@H](C)[C@@H](O)CC1=O)[C@H](C)C[C@@H]2OC [Pimecrolimus],102,89,82.4,86,71.4 ± 29,65.3,29.4 ± 5.2,76.9,56.5 ± 5.4,71.1,43.9 ± 8,62.5 ± 15,87.7 ± 14
CN(C)c1ccc(O)c2c1CC1CC3C(N(C)C)C(=O)C(C(N)=O)=C(O)C3(O)C(=O)C1=C2O.Cl (centres undefined) [Minocycline HCl],103,100,91.2,102,68.2 ± 8.5,59.2,55.8 ± 58,52.6,78.7 ± 12,96.5,70.7 ± 4.3,82.8 ± 14,81.8 ± 11
Cc1ccc(NC(=O)c2ccc(CN3CCN(C)CC3)cc2)cc1Nc1nc(-c2cccnc2)cs1 [Masitinib (AB1010)],113,85.9,114,84.6,53.6 ± 6.1,68.7,20 ± 2.6,37.8,55.8 ± 12,93.6,49.9 ± 13,46.2 ± 8,146 ± 61
CC1(C)Cc2c(-c3ccccc3)c(-c3ccc(Cl)cc3)c(CC(=O)O)n2C1 [Licofelone],125,103,90.3,97.1,46.1 ± 16,99.4,31.5 ± 2.2,90.2,84.6 ± 0.91,89.5,86.3 ± 4,47.3 ± 7,88.4 ± 11
CCCCc1oc2ccc(NS(C)(=O)=O)cc2c1C(=O)c1ccc(OCCCN(CCCC)CCCC)cc1 [Dronedarone],98.7,81.4,91.8,79.8,32.4 ± 2,40.7,22.2 ± 1.3,90.5,35.6 ± 0.56,32.7,29.7 ± 2.9,41.3 ± 5.4,38.6 ± 2.7
CCOc1cc2ncc(C#N)c(Nc3ccc(F)c(Cl)c3)c2cc1NC(=O)C=CCN(C)C [Pelitinib (EKB-569)],98.5,27,31.4,46.1,30.5 ± 8.4,60.7,21.7 ± 4.1,37.7,34.2 ± 0.47,37.9,32.5 ± 1.5,31.1 ± 17,57.6 ± 12
C=C1C(=CC=C2CCCC3(C)C2CCC3C(C)CCCC(C)C)CC(O)CC1O (centres undefined) [Alfacalcidol],72.3,59,51.8,91.3,31.7 ± 13,124,29.8 ± 8.2,70.1,52.6 ± 8.1,106,68.1 ± 0.89,49.9 ± 8.4,97.46 ± 0.87
CS(=O)(=O)CCNCc1ccc(-c2ccc3ncnc(Nc4ccc(OCc5cccc(F)c5)c(Cl)c4)c3c2)o1.Cc1ccc(S(=O)(=O)O)cc1.Cc1ccc(S(=O)(=O)O)cc1 [Lapatinib Ditosylate],71.7,57.1,56.2,61.1,49.51 ± 0.1,45.4,36.3 ± 18,67.8,42.39 ± 0.3,61.8,28.1 ± 1.9,37.7 ± 3,47.4 ± 4
Cc1nc(NC(=O)N2CCCC2C(N)=O)sc1-c1ccnc(C(C)(C)C(F)(F)F)c1 (centres undefined),74,64.7,54.9,83.3,85.7 ± 9.2,45.8,28.8 ± 5.1,75.9,44.2 ± 6.9,93.6,38.5 ± 2.5,65.6 ± 19,65.9 ± 2

SMILES,cell viability (HCI01 [1]),cell viability (UCD52 [2]),cell viability (WHIM2 [3]),cell viability (WHIM30 [4]),cell viability (HCI01 [5]),cell viability (HCI03),cell viability (HCI09),cell viability (HCI11),cell viability (HCI13),cell viability (HCI16),cell viability (UCD52 [6]),cell viability (WHIM2 [7]),cell viability (WHIM30 [8])
CN1CCCC1CCOC(C)(c1ccccc1)c1ccc(Cl)cc1.O=C(O)C=CC(=O)O (centres undefined) [Clemastine Fumarate],98.5,85.8,103,78.8,95.7 ± 30,79.3,52.8 ± 36,69.2,136 ± 24,74.4,36.5 ± 3.4,37.8 ± 3,104 ± 10
CCCCCCCCc1ccc(CCC(N)(CO)CO)cc1.Cl [Fingolimod (FTY720)],97.7,87.9,92.2,84.3,28.9 ± 5.8,53.9,18.8 ± 3.1,33.8,52.3 ± 9.9,49.1,25.6 ± 1.3,77.9 ± 3.2,82.5 ± 15
COc1cc2nccc(Oc3ccc(NC(=O)C4(C(=O)Nc5ccc(F)cc5)CC4)cc3)c2cc1OC.O=C(O)CC(O)C(=O)O [Cabozantinib malate (XL184)],92.9,93.9,90.8,84.4,88.7 ± 13,45.4,58.2 ± 4.8,44,85.1 ± 15,63.4,34.5 ± 3.2,105 ± 6.6,56 ± 1.8
COc1ccc(C[C@H](N)C(=O)N[C@@H]2[C@H](O)[C@H](n3cnc4c(N(C)C)ncnc43)O[C@@H]2CO)cc1.Cl.Cl [Puromycin dihydrochloride],93.8,22.3,86.9,76.8,28.6 ± 2.4,58.6,26.89 ± 0.082,33.4,51.1 ± 14,52,34.5 ± 0.59,42 ± 4.2,33.3 ± 2.3
C#Cc1cccc(Nc2ncnc3cc(OCCOC)c(OCCOC)cc23)c1 [Erlotinib],62.6,59.8,53.7,65,79.4 ± 26,73.6,63.7 ± 8.2,74.2,72.7 ± 3.5,81.1,67.82 ± 0.58,47.9 ± 9,107 ± 4.9
COc1ccc2c(O[C@H]3CC4C(=O)N(C)CCCC/C=C\[C@H]5C[C@@]5(C(=O)NS(=O)(=O)C5CC5)NC(=O)[C@@H]4C3)cc(-c3nc(C(C)C)cs3)nc2c1C (some centres undefined) [Simeprevir],104,90.4,106,86.7,29.8 ± 3.8,39.5,20.8 ± 2.6,72.7,38.5 ± 3.4,28.7,32.64 ± 0.11,39 ± 3.6,28.5 ± 2.1
Cc1nc(Nc2ncc(C(=O)Nc3c(C)cccc3Cl)s2)cc(N2CCN(CCO)CC2)n1,78.6,39.7,67.7,55.6,59.7 ± 21,53.7,53.2 ± 2.6,60.3,40.2 ± 3.5,40.5,39.3 ± 3.5,39.3 ± 3.4,57.8 ± 1.2
CCCCCOc1ccc(-c2ccc(-c3ccc(C(=O)N[C@H]4C[C@@H](O)[C@@H](O)NC(=O)[C@@H]5[C@@H](O)[C@@H](C)CN5C(=O)[C@H]([C@@H](C)O)NC(=O)[C@H]([C@H](O)[C@@H](O)c5ccc(O)cc5)NC(=O)[C@@H]5C[C@@H](O)CN5C(=O)[C@H]([C@@H](C)O)NC4=O)cc3)cc2)cc1 [Anidulafungin],100,82.5,82.8,72.2,45 ± 2.3,67.5,40.3 ± 15,92.4,58.3 ± 5.8,55.2,47.7 ± 8.9,67.4 ± 5.7,112 ± 16
Clc1ccc(C(Cn2ccnc2)OCc2c(Cl)cccc2Cl)c(Cl)c1.O=[N+]([O-])O (centres undefined) [Isoconazole nitrate],123,112,126,105,57.9 ± 28,119,25.8 ± 3.4,101,54.2 ± 8.2,140,44.1 ± 5.8,52.1 ± 6.9,100 ± 2.2
CNCCCC12CCC(c3ccccc31)c1ccccc12.Cl [Maprotiline HCl],90.9,81.1,93.2,83.3,89.8 ± 4.9,75.5,56.8 ± 21,78.4,107.1 ± 0.46,80.2,35.4 ± 2.8,66.6 ± 10,44.8 ± 30
CC[C@@]1(O)C(=O)OCc2c1cc1n(c2=O)Cc2cc3c(CN(C)C)c(O)ccc3nc2-1 [Topotecan],65.9,101,56.5,37.4,42.8 ± 6.2,128,28.1 ± 0.98,44.4,49.1 ± 5.8,73,42.4 ± 0.96,44.5 ± 3.2,83.2 ± 6.8
CC(C)CC(NC(=O)C(NC(=O)c1cccc(-c2ccccc2)n1)C(C)O)B(O)O (centres undefined),55.2,25,132,22.5,76.8 ± 10,93.4,15.8 ± 2,171,40.5 ± 10,82.8,66 ± 0.77,42.8 ± 3.3,93.3 ± 3.5
N.N.O=C([O-])C1(C(=O)[O-])CCC1.[Pt+2] [Carboplatin],87.9,80.1,99.9,77,82.1 ± 6.4,82.7,91.7 ± 4,86.4,86.87 ± 0.21,51,39.6 ± 6.8,84.8 ± 13,89 ± 5.5
CO[C@H]1C[C@@H]2CC[C@@H](C)[C@@](O)(O2)C(=O)C(=O)N2CCCC[C@H]2C(=O)O[C@H]([C@H](C)C[C@@H]2CC[C@@H](OC(=O)C(C)(CO)CO)[C@H](OC)C2)CC(=O)[C@H](C)/C=C(\C)[C@@H](O)[C@@H](OC)C(=O)[C@H](C)C[C@H](C)/C=C/C=C/C=C/1C [Temsirolimus],76.2,55.1,80,74.2,31.8 ± 1.4,57.5,26.7 ± 8.6,54.3,24.6 ± 11,45.2,23.1 ± 2.3,42.4 ± 15,30.5 ± 1.6
CCCCCCCCOc1ccccc1C(=O)Nc1ccc(C(=O)OCC[N+](C)(CC)CC)cc1.[Br-] [Otilonium Bromide],91.3,100,105,90.7,51.9 ± 1.6,110,37.4 ± 9.3,77.9,42.9 ± 2.6,81.7,63.47 ± 0.62,37.7 ± 9.5,98.3 ± 10
COCCOC(=O)C1=C(C)NC(C)=C(C(=O)OCC=Cc2ccccc2)C1c1cccc([N+](=O)[O-])c1 (centres undefined) [Cilnidipine],111,95.4,97.7,103,93.8 ± 25,90.1,81.4 ± 20,81.7,66.6 ± 38,54.9,84 ± 6.8,41.1 ± 16,68.7 ± 1.3
